Values joined by “and” are separate entries in the source; they are usually repeats but may differ in a detail not shown here. Equal values may be shown once. Among all 5,500 compounds or so, about 2,000 (36%) were called active. Not shown: some 18% with an inconclusive outcome. Cut-off read from the data, not from the text of the source: active = normalized growth mostly below about 0.91 (no sharp cut-off); inconclusive = no clear call, values can overlap the other calls; inactive = mostly above about 0.92. The list shows a part of the results.
Assay: chemical genetic growth profiling, strain panel (AID 1159580);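 note: tested at 20 µM; growth read once vehicle control cultures reached saturation at 30 °C; 1 = growth at the plate median or of vehicle wells; lower values mean less growth of the strain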
Conditions: S. cerevisiae deletion strains, growth OD

Measured: normalized growth

NC(=O)NCCCC(N)C(=O)O (configuration not stated)
inactive: locus YAL013W, strain DEP1, stronger effect = lower value 1.01 | locus YAL021C, strain ccr4, stronger effect = lower value 0.962 | locus YAL026C, strain drs2, stronger effect = lower value 1.01 | locus YAL030W, strain snc1, stronger effect = lower value 1.01 | locus YBL061C, strain skt5, stronger effect = lower value 1.01 | locus YBR009C, strain hhf1, stronger effect = lower value 1.05 | locus YBR021W, strain FUR4, stronger effect = lower value 1.01 | locus YBR023C, strain chs3, stronger effect = lower value 1.01 | locus YBR171W, strain sec66, stronger effect = lower value 0.99 | locus YBR229C, strain ROT2, stronger effect = lower value 1.01 | locus YBR231C, strain swc5, stronger effect = lower value 1.03 | locus YBR279W, strain paf1, stronger effect = lower value 1.01 | locus YCL011C, strain gbp2, stronger effect = lower value 0.996 | locus YCL016C, strain dcc1, stronger effect = lower value 1 | locus YCL029C, strain bik1, stronger effect = lower value 0.998 | locus YCL061C, strain MRC1, stronger effect = lower value 0.992 | locus YCL069W, strain vba3, stronger effect = lower value 0.996 | locus YCR088W, strain abp1, stronger effect = lower value 0.995 | locus YDL005C, strain med2, stronger effect = lower value 0.996 | locus YDL035C, strain GPR1, stronger effect = lower value 1.03 | locus YDL040C, strain nat1, stronger effect = lower value 1 | locus YDL074C, strain BRE1, stronger effect = lower value 1.06 | locus YDL101C, strain DUN1, stronger effect = lower value 1.03 | locus YDL134C, strain PPH21, stronger effect = lower value 1.02 | locus YDL185W, strain tfp1, stronger effect = lower value 0.994 | locus YDL192W, strain arf1, stronger effect = lower value 0.993 | locus YDR001C, strain nth1, stronger effect = lower value 0.989 | locus YDR069C, strain doa4, stronger effect = lower value 1.02 | locus YDR101C, strain arx1, stronger effect = lower value 0.988 | locus YDR137W, strain rgp1, stronger effect = lower value 0.986 | locus YDR150W, strain NUM1, stronger effect = lower value 1.02 | locus YDR159W, strain sac3, stronger effect = lower value 1.04 | locus YDR162C, strain NBP2, stronger effect = lower value 1.04 | locus YDR195W, strain ref2 1.02 | locus YDR297W, strain sur2, stronger effect = lower value 1.01 | locus YDR318W, strain mcm21, stronger effect = lower value 0.983 | locus YDR334W, strain swr1, stronger effect = lower value 0.982 | locus YDR335W, strain msn5, stronger effect = lower value 0.993 | locus YDR388W, stronger effect = lower value 0.992 | locus YDR392W, strain spt3, stronger effect = lower value 0.96 | locus YDR502C, strain sam2, stronger effect = lower value 0.993 | locus YEL003W, strain gim4, stronger effect = lower value 0.994 | locus YEL037C, strain rad23, stronger effect = lower value 0.995 | locus YEL061C, strain CIN8 (second series), stronger effect = lower value 0.999 | locus YEL061C, strain CIN8, stronger effect = lower value 1.01 | locus YER015W, strain faa2, stronger effect = lower value 1 | locus YER016W, strain bim1, stronger effect = lower value 1.01 | locus YER110C, stronger effect = lower value 0.988 | locus YER111C, strain swi4, stronger effect = lower value 1 | locus YER155C, strain BEM2 (second series), stronger effect = lower value 1.04 | locus YER155C, strain BEM2, stronger effect = lower value 1.01 | locus YER167W, strain BCK2, stronger effect = lower value 1.04 | locus YFR010W, strain ubp6, stronger effect = lower value 0.982 | locus YGL078C, strain dbp3, stronger effect = lower value 1 | locus YGL086W, strain mad1, stronger effect = lower value 0.997 | locus YGL167C, strain pmr1, stronger effect = lower value 1.03 | locus YGL173C, strain kem1, stronger effect = lower value 1 | locus YGL227W, strain vid30, stronger effect = lower value 0.998 | locus YGL240W, strain doc1, stronger effect = lower value 1.07 | locus YGL248W, strain PDE1, stronger effect = lower value 1.01 | locus YGL253W, strain hxk2, stronger effect = lower value 1 | locus YGR078C, strain PAC10, stronger effect = lower value 1.05 | locus YGR135W, strain pre9, stronger effect = lower value 1 | locus YGR229C, strain SMI1, stronger effect = lower value 1.02 | locus YGR252W, strain gcn5, stronger effect = lower value 0.98 | locus YHR013C, strain ard1, stronger effect = lower value 1.01 | locus YHR027C, strain rpn1, stronger effect = lower value 0.997 | locus YHR030C, strain SLT2, stronger effect = lower value 1.01 | locus YHR079C, strain IRE1 (second series), stronger effect = lower value 0.977 | locus YHR079C, strain IRE1, stronger effect = lower value 0.992 | locus YHR094C, strain hxt1, stronger effect = lower value 0.995 | locus YHR129C, strain ARP1, stronger effect = lower value 1.04 | locus YHR142W, strain chs7, stronger effect = lower value 0.93 | locus YHR200W, strain rpn10, stronger effect = lower value 0.994 | locus YIL066C, strain RNR3, stronger effect = lower value 1.02 | locus YIL073C, strain SPO22, stronger effect = lower value 1.01 | locus YIL125W, strain kgd1, stronger effect = lower value 0.987 | locus YIR030C, strain dcg1, stronger effect = lower value 0.993 | locus YJL092W, strain hpr5, stronger effect = lower value 0.979 | locus YJL095W, strain BCK1 (second series), stronger effect = lower value 1.01 | locus YJL095W, strain BCK1, stronger effect = lower value 1.05 and 1.01 | locus YJL115W, strain asf1, stronger effect = lower value 0.988 | locus YJL129C, strain trk1, stronger effect = lower value 0.973 | locus YJL134W, strain LCB3, stronger effect = lower value 1.01 | locus YJL154C, strain vps35, stronger effect = lower value 0.997 | locus YJL164C, strain tpk1, stronger effect = lower value 0.981 | locus YJL166W, strain qcr8, stronger effect = lower value 1.01 | locus YJL168C, strain set2, stronger effect = lower value 1 | locus YJL187C, strain SWE1 (second series), stronger effect = lower value 1.02 | locus YJL187C, strain SWE1, stronger effect = lower value 1 | locus YJR043C, strain POL32, stronger effect = lower value 1.03 | locus YJR066W, strain TOR1, stronger effect = lower value 0.964
